Only some compounds are listed: those with a hit (about 6.2% of all), similar ones and a draw of the others.
HT1080 IDH1KD tx: qHTS for induction of synthetic lethality in tumor cells producing 2HG: qHTS for the HT-1080-IDH1KD cell line; Potency, µM (titrated, usually from 46.1 µM), inactives show at the top dose activity, negative = toxicity, usual class: cytotoxic; 2% of 360,000 active; HT-1080 IDH1 knockdown viability, ATP luminescence, 48 h;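 note: 0% = DMSO wells and -100% = cell-free medium wells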
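Viability of IDH1-knockdown HT-1080 fibrosarcoma cells was assessed by CellTiter-Glo after 48 h at 37 °C with titrated compound; concentration-effect curves were classified by fit quality and response size.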
KB-V1 MDR tox: qHTS assay for MDR1-selective chemotherapeutics: Primary screen using the drug-selected MDR subline cells KB-V1 | 3.4% of 400,000 active | Potency, µM (doses to about 46.1 µM), hits mostly cytotoxic | KB-V1 MDR cells viability, CellTiter-Glo, 72 h; note: % is set by controls: 0 for no effect and ±100 for the full control effect; nearly all actives have a fitted effect of over 60% in size
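Luminescent ATP read-out (CellTiter-Glo, 10 min) measures survival of drug-selected KB-V1 MDR cells after 72 h, 37 degrees C compound exposure. Medium: phenol-red-free DMEM, 10% FBS. Values from fitted concentration-response curves.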
KB-3-1 tox: qHTS assay for MDR1-selective chemotherapeutics: Primary screen using the parental adenocarcinoma cell KB-3-1 | AID 1347075, 2019 | Potency, µM (titrated, usually from 46.1 µM), hits mostly cytotoxic | KB-3-1 viability, CellTiter-Glo ATP luminescence, 72 h | 1.4% of 400,000 active; note: % is set by controls: 0 for no effect and ±100 for the full control effect; nearly all actives have a fitted effect of over 60% in size
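KB-3-1 parental drug-naive adenocarcinoma cells in DMEM/10% FBS, incubated 72 h at 37 C with pin-transferred compounds across a concentration series. Viability by CellTiter-Glo luminescence; concentration-response curves fitted after normalization.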
S2 tox: Viability Counterscreen for Primary qHTS for Inhibitors of ATXN expression. 0.49% of 400,000 active. AID 651635, 2014. S2 cells (HEK-293 line with an ATXN2-luciferase reporter) viability, CellTiter-Fluor protease fluorescence, 24 h. Potency, µM (doses to about 56.7 µM), most hits filed as cytotoxic; note: nearly all actives have a fitted effect of over 40% in size
ATXN2 expr inh: Primary qHTS for Inhibitors of ATXN expression | HEK-293 ATXN2-luciferase reporter, luminescence, 24 h | Potency, µM (doses to about 57 µM), for the others: top-dose activity change, negative = inhibition, actives largely listed as inhibitors | 0.72% of 360,000 active; note: % is set by controls: 0 for no effect and ±100 for the full control effect; nearly all actives have a fitted effect of over 55% in size
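ATXN2-luciferase reporter cells (luciferase flanked by upstream and downstream ATXN2 gene portions) were treated 24 h at 37 °C with compounds at up to 57 uM. SteadyGlo luminescence gave expression; GF-AFC fluorescence gave viability.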
HT1080-NT tox: qHTS for induction of synthetic lethality in tumor cells producing 2HG: qHTS for the HT-1080-NT fibrosarcoma cell line | HT-1080-NT fibrosarcoma viability, CellTiter-Glo ATP luminescence, 48 h | Potency, µM (doses to about 46.1 µM), inactives show at the highest dose activity, negative = less viability, usual class: cytotoxic | 1.6% of 360,000 active | AID 686970, 2013;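 note: NT is the 2HG producing partner of a matched IDH1 knockdown line; 0% = DMSO-treated cells and -100% = media-only wells without cells; nearly all actives have a fitted effect of over 55% in size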
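Luminescent CellTiter-Glo readout after 48 hours of compound exposure at 37 degrees C defined viability of HT-1080-NT cells. Activity was normalized to DMSO wells and cell-free media wells; concentration-response curves were fitted and assigned curve classes.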
* = called active by the depositor; i = inactive; ? = inconclusive; . = not tested or not shown. Calls come from the whole dose curve; as a rule, active = well fitted curve in the direction sought with a large enough effect; inconclusive = small, poorly fitted or top-dose-only effect, or another doubt; inactive = no such curve, though single readings can be large; an effect the other way counts as inactive or inconclusive. Potency is the fitted concentration of half-maximal effect.

SMILES	HT1080 IDH1KD tx	KB-V1 MDR tox	KB-3-1 tox	S2 tox	ATXN2 expr inh	HT1080-NT tox
C=C[C@H]1CN2CC[C@@H]1C[C@H]2[C@@H](O)c1ccnc2ccccc12	.	.	.	i	.	.
CC(C)=CCN1CC[C@]2(C)c3cc(O)ccc3C[C@H]1[C@H]2C	.	.	.	i	.	.
COc1ccc(CCNC(=O)c2ccc3c(c2)N=C(C)c2cc(C)ccc2S3)cc1OC	.	i	i	?	?	.
O=C1OC(CCN2CCCCC2)OC1(c1ccccc1)c1ccccc1 (stereo not given)	.	.	.	i	-4%	.
O=C(N/N=C/c1ccccc1OC(=O)N1CCOCC1)c1cccs1	?	i	i	i	10%	-15%
O=C(O)C1C2CCC(O2)C1C(=O)Nc1cccc(Br)c1 (stereo not given)	-10%	i	i	i	.	-3%
Cc1ccc(NP(=O)(Oc2ccccc2F)Oc2ccccc2F)cc1C	-30%	?	i	i	-19%	-11%
CCC(=O)OC1CCC2C3CCC4=CC(=O)CC[C@@]4(C)C3CC[C@]12C (stereo not given in full)	.	.	.	.	-8%	.
CC(C)n1cc(C(=O)N(CC(=O)NC2CCCC2)Cc2ccccc2)cn1	1%	13µM*	i	i	0%	5%
CC(=O)c1c(O)n(-c2cccc(Cl)c2)c(=O)[nH]c1=O (tested in a mixture with another compound)	14%	i	i	i	-13%	14%
O=C(Nc1ccc(Cl)cc1)Nc1nccs1	7.3µM*	2.6µM*	4.6µM*	?	-8%	7.3µM*
O=C(CN1CCOCC1)c1cccc2ccccc12	2%	i	i	i	3%	2%
COc1cc(=O)n2c(c1C(=O)N(C)Cc1nonc1C)CCN(C(=O)C1C(C)(C)C1(C)C)CC2	.	.	.	i	.	.
COc1ccc2[nH]c(C)c(CCNCc3cccnc3)c2c1	-3%	i	i	i	-1%	0%
C[C@H]1CC[C@@H]2[C@@H](C)C(=O)O[C@H]3O[C@@]4(C)CC[C@H]1[C@@]32OO4	.	.	.	i	.	.
C[C@H]1COC(=O)[C@@H](Cc2ccc(F)cc2)CC/C=C/C[C@H](CC(=O)N(CCO)Cc2ccccc2)C(=O)N1	-4%	i	i	i	-15%	-1%
Cn1c(=O)oc2cc(S(=O)(=O)N3CCCc4ccccc43)ccc21	8.2µM*	i	?	i	-20%	6.5µM*
COc1ccc(CNCCc2ccccc2F)c(OC)c1C	-24%	i	i	i	-22%	-17%
COc1ccccc1N(CC(=O)NC1CCCC1)C(=O)c1cnn(C(C)C)c1	18%	i	i	i	5%	24%
N#CC1=C(N)Oc2c(c(=O)sc3ccccc23)C1c1cccnc1 (stereo not given)	4.6µM*	i	?	?	-18%	3.3µM*
CCN1C[C@@]2(COC)[C@H]3[C@@H](OC)[C@H]4C1[C@@]3([C@H](OC)C[C@@H]2O)[C@H]1C[C@@]2(O)[C@@H](OC(=O)c3ccccc3)[C@@H]1[C@@]4(OC(C)=O)[C@H](O)[C@@H]2OC	.	.	.	i	.	.
CCOC(=O)c1ncn2c1CN(C)C(=O)c1cc(F)ccc1-2	?	i	i	i	2%	0%
COP(=S)(OC)Oc1ccc(S(=O)(=O)N(C)C)cc1	.	.	.	i	-4%	.
CC(C)c1ccc(C(O)P(=O)(OCc2ccccc2)c2ccc(N(C)C)cc2)cc1 (stereo not given)	-2%	i	i	?	-31%	-5%
O=S(=O)(c1ccc2c(c1)OCCO2)N1CCC(c2nc3ccc(Cl)cc3[nH]2)CC1	14µM*	2.9µM*	i	?	16µM*	11µM*
SMILES	HT1080 IDH1KD tx	KB-V1 MDR tox	KB-3-1 tox	S2 tox	ATXN2 expr inh	HT1080-NT tox
c1cncc([C@@H]2CCCCN2)c1	.	.	.	i	.	.
COc1ccc(CC2NCCc3cc(OC)c(OC)cc32)cc1OC (stereo not given)	.	.	.	.	-10%	.
OC(c1ccccc1)(c1ccc(Cl)cc1)C1CN2CCC1CC2 (stereo not given)	16µM*	?	?	i	-13%	?
CCc1cc2c(s1)-n1c(C)nnc1CN=C2c1ccccc1Cl	.	.	.	i	59%	.
COC(=O)[C@@H]1N=C(c2ccc(OC)cc2)O[C@]12C(=O)N(Cc1ccc(OC)cc1)c1ccccc12	?	23µM*	?	i	1%	-28%
CCOc1cc(CNC(C)C(O)c2ccccc2)cc(Cl)c1OCC (stereo not given)	-29%	i	?	?	-23%	?
CC12CCC3c4ccc(OC(=O)N(CCCl)CCCl)cc4CCC3C1CCC2O (stereo not given)	?	5.8µM*	?	?	-31%	?
CC(=O)C1CCC2(O)C3CCC4=CC(=O)CCC4(C)C3CCC12C (stereo not given)	1%	?	i	i	9%	11%
Cc1ccc(C(=O)COC(=O)c2cccc(NC(=O)c3ccc(Br)cc3)c2)cc1	.	?	i	?	10%	.
COc1ccc(NC2=CC(=O)CC(c3ccccc3)C2)c(OC)c1 (stereo not given)	2.5µM*	2.6µM*	?	i	26%	3.5µM*
O=S1(=O)N(Cc2ccccc2)CCCN1Cc1ccc(F)cc1Cl	.	i	i	.	.	.
CCOc1ccc(N2CC(c3nc4ccccc4n3CCC3CCCCC3)CC2=O)cc1 (stereo not given)	.	i	i	?	16%	.
